We go through two molecules from PubChem BioAssay AID434926 (Sanford-Burnham Center for Chemical Genomics, 2010).

This is one part of the list. Values without a mark were called inactive.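 The calls were made as follows: active = at least twofold enzyme activation in any of six single-dose repeats, which the averaged readout prints as negative percent; inactive = the rest.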

The target in this assay is Intestinal-type alkaline phosphatase (Homo sapiens) (UniProt P09923). As to the kind of experiment: human IAP activators, confirmation, biochemical, luminescence, single concentration, uHTS hits (AID 434926). The settings on record: purified IAP, CDP-Star luminescence, 30 min; at 8.3 µM; stronger effect = lower value.
Sequence of Intestinal-type alkaline phosphatase (Homo sapiens) (P09923 whole entry, looked up): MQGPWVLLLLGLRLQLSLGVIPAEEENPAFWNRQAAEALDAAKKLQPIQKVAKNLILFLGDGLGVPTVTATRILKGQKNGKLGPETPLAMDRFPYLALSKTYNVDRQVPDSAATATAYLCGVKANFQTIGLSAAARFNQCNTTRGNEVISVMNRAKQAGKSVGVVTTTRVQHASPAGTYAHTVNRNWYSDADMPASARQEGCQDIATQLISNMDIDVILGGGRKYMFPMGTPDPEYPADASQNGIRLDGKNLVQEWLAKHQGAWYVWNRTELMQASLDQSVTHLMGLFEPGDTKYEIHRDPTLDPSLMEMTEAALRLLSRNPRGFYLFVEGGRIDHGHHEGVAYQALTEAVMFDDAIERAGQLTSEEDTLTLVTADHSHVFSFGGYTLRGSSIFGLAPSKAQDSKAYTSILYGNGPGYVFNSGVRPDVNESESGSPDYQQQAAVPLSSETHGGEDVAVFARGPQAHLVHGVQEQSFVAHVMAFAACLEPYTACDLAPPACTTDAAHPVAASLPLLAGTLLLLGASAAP

For `COc1ccccc1N=Nc1c(O)[nH]c(=S)[nH]c1=O`, the activation (%Activity, negative = activation) is 4.66%. The same measure for `CN(c1ccccc1)c1ccc([N+](=O)[O-])c2nonc12`: -1.35%.
